From PubChem BioAssay
Shown are actives, neighbours in structure and some others; about 2.4% of the full set was active somewhere.
D2 PAM-1 = human D2 receptor positive allosteric modulation; hit rate 0.23% among 360,000; AID 624464; potentiation, % (concentration not given with the values); P14416; DiscoveRx D2 beta-arrestin cells, luminescence, 90 min; 100% = 57 uM dopamine signal; in the data active = potentiation above about 50%; inconclusive = mostly about 30% to 49%
Target sequence (P14416 whole entry, looked up): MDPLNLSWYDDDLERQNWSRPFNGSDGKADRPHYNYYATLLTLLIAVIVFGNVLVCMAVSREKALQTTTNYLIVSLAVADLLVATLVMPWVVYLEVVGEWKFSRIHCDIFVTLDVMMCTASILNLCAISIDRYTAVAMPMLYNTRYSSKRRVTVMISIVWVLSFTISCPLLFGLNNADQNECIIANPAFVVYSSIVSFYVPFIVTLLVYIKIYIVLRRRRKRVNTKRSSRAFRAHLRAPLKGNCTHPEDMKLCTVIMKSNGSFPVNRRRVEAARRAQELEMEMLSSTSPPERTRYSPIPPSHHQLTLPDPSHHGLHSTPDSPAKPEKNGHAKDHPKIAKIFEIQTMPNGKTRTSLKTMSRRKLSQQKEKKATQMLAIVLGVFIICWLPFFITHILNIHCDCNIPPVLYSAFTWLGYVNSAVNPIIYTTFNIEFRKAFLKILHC
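PathHunter D2 cells, attached overnight at 37 deg C, received compound in DMSO plus dopamine at EC20 (50 nM final) for 90 min at 37 deg C. Beta-arrestin recruitment was read as luminescence after 1 h with detection reagent at ambient temperature.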
D2 antagonist = antagonists of human D2 dopamine receptor. HEK293 TREx D2 cells, calcium flux, dopamine EC80. hit rate 2% among 340,000. P14416. inhibition, % at 10 µM; in the data active = inhibition above about 30%; inactive = below that, where a call was filed; note: 0% is about no effect
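Compounds are added to dye-loaded, induced HEK293 T-REx cells coupled to calcium release via D2; after a 3 min kinetic read an EC80 dopamine stimulus is given and fluorescence is recorded for 3 more min.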
D2 PAM-2 = D2 dopamine receptor (human) potentiation. HEK293 T-REx D2, calcium flux, EC20 dopamine potentiation. hit rate 0.34% among 340,000. P14416. potentiation, % at 10 µM;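 active = potentiation over 3 SD above the plate norm, cut at about 30% in these data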; note: 0% is about no effect
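Primary screen. Calcium kinetics in induced HEK293 T-REx D2 cells: compound pre-addition 180 s, EC20 dopamine, 180 s more.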
D2 ag-1 = D2 dopamine receptor (human) agonism | activation, % at 2 µM | HEK293 T-REx D2 cells, calcium flux agonist mode | hit rate 0.53% among 340,000 | AID 485358;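 active = activation over 3 SD above normal in the single-dose calcium agonist read, cut at about 30% in these data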; note: 0% is about no effect
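HEK293 Trex D2 cells, tetracycline-induced, o/n 30 C 5% CO2; no-wash Ca dye, RT 30–90 min; 10-cycle baseline, 23 nl cpd added, kinetic Ca read 180 s; agonist hits = positive Ca response.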
D2 ag-2 = activates the human D2 dopamine receptor | AID 624465 | P14416 | hit rate 0.084% among 360,000 | activation, % (no concentration beside the values) | DiscoveRx PathHunter D2 beta-arrestin, luminescence, 90 min; 100% = 57 uM dopamine signal; in the data active = activation above about 40%; inconclusive = between about 15% and that limit
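DiscoveRx PathHunter D2 beta-arrestin cells (2,100/well) attached overnight, then compound-stimulated 90 min at 37 C in HBSS/10 mM HEPES/0.1% Tween-20 buffer; beta-galactosidase complementation read by luminescence after 1 h at ambient temperature. Dopamine 57 uM final (EC100) as control.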
D3 arrestin ag = confirmation of human D3 dopamine receptor agonists, beta-arrestin | AID 720506 | DiscoveRx D3 beta-arrestin cells, luminescence, 90 min | hit rate 4% among 2,300 | Potency, µM (doses to about 76.9 µM), without a hit: at the top dose activation, actives largely listed as activators | shares compounds with D2 ag-1;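 note: potency is the fitted concentration of half-maximal effect; 100% = dopamine control response; nearly all actives have a fitted effect of over 70% in size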
D2 ag-3 = D2 receptor agonism, beta-arrestin counterscreen. shares compounds with D2 ag-1. DiscoveRx PathHunter D2 beta-arrestin, luminescence, 90 min; response scale: percent relative to full dopamine signal. Potency, µM (highest dose often 76.9 µM), for inactives: at the highest dose activation, most hits filed as activators. hit rate 5.9% among 2,300. AID 720507; note: potency is the fitted concentration of half-maximal effect; % of control where 0% means no effect; nearly all actives have a fitted effect of over 70% in size
Active calls of the source: *; ? = inconclusive; . = no result shown. Unless noted, calls come from the whole dose curve; as a rule, active = well fitted activation curve with a large enough effect; inconclusive = small, poorly fitted or top-dose-only effect; inactive = flat fitted curve, though single readings scatter.

SMILES | D2 PAM-1 | D2 antagonist | D2 PAM-2 | D2 ag-1 | D2 ag-2 | others
CN(C)c1ccc(C#Cc2ccc3cc(CCO)oc(=O)c3c2)cc1 | -4.8 | -12.2 | -4.2 | -1.2 | -1.3 | D3 arrestin ag=12.4%;D2 ag-3=2.7%
O=C(c1ccco1)N1CCN(Cc2csc(-c3ccccc3Cl)n2)CC1 | -36.7 | 14.3 | -25.0 | 41.1* | 0.2 | D3 arrestin ag=-2.9%;D2 ag-3=6.8%
Cn1c(=O)c(Oc2ccc(F)cc2)c(O)c2ccccc21 | 10.6 | 2.9 | -16.3 | 50.3* | 9.4 | D3 arrestin ag=2.7%;D2 ag-3=-1.5%
O=C(c1ccco1)N1CCN(CCCCOc2ccc(F)cc2)CC1 | 12.5 | . | . | . | ? | D3 arrestin ag=1µM*;D2 ag-3=?
Cc1ccc(N2CCN(CC(O)COc3ccc([N+](=O)[O-])cc3)CC2)cc1 (stereo unspecified) | -9.2 | 10.1 | -13.6 | 0.0 | 2.9
COC(=O)c1cc(NC(=O)CC2Oc3ccccc3NC2=O)cc(C(=O)OC)c1 (stereo unspecified) | 1.6 | 2.3 | 3.9 | 26.3 | -0.9 | D3 arrestin ag=-0.3%;D2 ag-3=0.1%
COc1ccc(CN2CCN(C(=O)c3ccco3)CC2)cc1 | 65.2* | 87.3* | -19.6 | 86.6* | 77.4* | D3 arrestin ag=?;D2 ag-3=10µM*
Cc1cccc(C(=O)O/N=C(\N)Cc2ccc([N+](=O)[O-])cc2)c1 | 148.1* | 15.7 | 5.7 | 0.4 | ?
O=C(c1ccco1)N1CCN(Cc2cccc(F)c2)CC1 | 23.5 | 84.3* | -23.7 | 87.6* | 59.5* | D3 arrestin ag=?;D2 ag-3=20µM*
O=C(Nc1nc2ccccc2s1)c1cccc(S(=O)(=O)N2CCc3ccccc32)c1 | -0.9 | . | . | . | -1.9
COc1ccc(OCC(=O)N2CCN(C(=O)c3cccc(OC)c3)CC2)cc1 | . | . | -5.5 | 0.6 | .
N#Cc1ccsc1NC(=O)CN1CCN(c2ccccn2)CC1 | 5.3 | 30.8* | -6.8 | 40.9* | ? | D3 arrestin ag=?;D2 ag-3=?
CCOc1ccccc1NC(=O)c1cccc(NC2=NC3CS(=O)(=O)CC3S2)c1 (stereo unspecified) | 0.1 | 0.3 | 2.6 | -0.3 | -4.2
Cc1cc(NC(=O)CSCC(=O)Nc2cc(Cl)ccc2N2CCN(C)CC2)no1 | -10.7 | 3.7 | 4.1 | 0.8 | -3.1 | D3 arrestin ag=-0.1%;D2 ag-3=-0.4%
N#Cc1ccsc1NC(=O)CN1C(=O)NC2(CCCCC2)C1=O | -12.5 | . | . | . | -1.1
CCCc1nc2ccc(NC(C)=O)cc2c(=O)n1Cc1ccccc1Cl | -1.6 | -0.8 | 0.8 | 0.0 | -2.3 | D3 arrestin ag=-6.9%;D2 ag-3=0.0%
CCOc1ccc(N2CC(NC(=O)C(=O)c3c[nH]c4ccccc34)CC2=O)cc1 (stereo unspecified) | . | . | -0.2 | 0.2 | .
COc1cc(CN2CCCC(CO)(Cc3ccccc3F)C2)ccc1O (stereo unspecified) | -4.6 | 14.4 | -5.6 | 0.3 | -4.9
CC(C)[C@H](Nc1ccc(S(=O)(=O)N2CCOCC2)cc1[N+](=O)[O-])C(=O)OCC(=O)N(C(C)C)C(C)C | -9.8 | 23.4 | 0.7 | 1.5 | -0.4 | D3 arrestin ag=-9.1%;D2 ag-3=7.5%
O=C(c1ccco1)N1CCC(N2CCN(c3ccccc3)CC2)CC1 | -9.7 | 60.8* | -20.9 | 78.4* | 1.3 | D3 arrestin ag=?;D2 ag-3=29.4%
CNC(=O)N(O)C1N(/N=C/c2cc(Br)ccc2O)C(=S)SC1(C)C (stereo unspecified) | 12.0 | 49.5* | -19.0 | 47.7* | 59.0* | D3 arrestin ag=-8.0%;D2 ag-3=?
O=C(C1CCN(c2ncnc3c2nc2n3CCCCC2)CC1)N1CCN(c2ccccc2F)CC1 | -3.4 | 5.3 | -12.2 | 27.7 | 6.2 | D3 arrestin ag=?;D2 ag-3=16.4%
Oc1ccc(Br)cc1C=Nc1ccc2c3c(cccc13)CC2 | -27.7 | 15.4 | 2.8 | 8.2 | -9.5 | D3 arrestin ag=-1.6%;D2 ag-3=-12.4%
COc1ccc(C(=N/O)/C(=N/O)c2ccc(OC)cc2)cc1 | 2.3 | 39.6* | 6.5 | 1.1 | 1.9 | D3 arrestin ag=-9.0%;D2 ag-3=-2.0%
COc1cccc(NC(=O)CN(C)C(=O)c2csc3c2CCCC3)c1 | -2.3 | . | . | . | 5.3 | D3 arrestin ag=-5.6%;D2 ag-3=-2.7%
O=C(C1CCN(S(=O)(=O)c2ccc(Cl)c(C(F)(F)F)c2)CC1)N1CCC1 | -0.6 | -8.6 | 1.3 | 0.7 | 5.4 | D3 arrestin ag=0.5%;D2 ag-3=0.6%
O=C(NCCCN1CCN(c2ccccc2F)CC1)C1CC(=O)N(C2CCCC2)C1 (stereo unspecified) | -2.3 | 84.1* | -17.7 | 77.6* | 6.5 | D3 arrestin ag=?;D2 ag-3=?
O=c1c2ccccc2[nH]c(=S)n1CCCN1CCN(c2ccccc2F)CC1 | -11.5 | 80.8* | -29.1 | 71.2* | ? | D3 arrestin ag=14.2%;D2 ag-3=26.5%
O=C(c1ccco1)N1CCN(CC2CC3C=CC2C3)CC1 (stereo unspecified) | ? | 83.8* | . | 24.1 | 42.2* | D3 arrestin ag=?;D2 ag-3=?
